This note sets out measurements from PubChem BioAssay (Tox21).

A short description of assay [1]: Human pregnane X receptor (PXR) small molecule agonists, qHTS cell viability counter screen (AID 1346977). Further: nearly all actives have a fitted effect of over 50% in size. Further: potency means the concentration at half of the fitted maximal effect. The gist of the method:
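Readout is CellTiter-Fluor fluorescence from PXR-Luc HepG2 cells. Plated cells rested 5hr, then were treated with compounds for 24hr at 37C and 5% CO2, with reagent present during the last hour.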
For orientation: In qHTS, concentration-response curves come from the screen itself.

A short description of assay [2]: Caspase-3/7 induction in HepG2 cells by small molecules, qHTS assay (AID 1346978). Further: nearly all actives have a fitted effect of over 15% in size. The gist of the method:
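Wild-type HepG2 cells, 2,000/well, settled 5 hr at 37 C and 5% CO2, then compound-treated for 17 hr; caspase-3/7 activity read by luminescent Caspase-Glo 3/7 after 30 min at room temperature.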

Assay [3] can be described thus: Caspase-3/7 induction in CHO-K1 cells by small molecules, qHTS cell viability counter screen (AID 1346979). Further: nearly all actives have a fitted effect of over 35% in size. Further: potency means the concentration at half of the fitted maximal effect. In outline:
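To flag cytotoxic compounds, treated CHO-K1 wild-type cells were given CellTiter-Fluor at 16hr and read fluorescently after 1hr at 37C; the caspase-3/7 luminescence was measured in these same wells.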

Assay [4] can be described thus: Caspase-3/7 induction in CHO-K1 cells by small molecules, qHTS assay (AID 1346980). Further: nearly all actives have a fitted effect of over 15% in size. In outline:
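Wild-type CHO-K1 cells exposed to compounds for 17hr at 37 C, 5% CO2. Caspase-3/7 activity then measured by Caspase-Glo 3/7 luminescence after 30min at room temperature.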

Assay [5] is described as follows: Caspase-3/7 induction in HepG2 cells by small molecules, qHTS cell viability counter screen (AID 1346981). Further: nearly all actives have a fitted effect of over 30% in size. Further: potency means the concentration at half of the fitted maximal effect. On activity change, negative = cytotoxicity: series mostly up to about 92 µM. In outline: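 Steps: seed 2,000 HepG2 cells per well; incubate 5 hr at 37 C; pin-add compounds in DMSO; incubate 16 hr; add CellTiter-Fluor; after 1 hr at 37 C and 5% CO2, read fluorescence.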
Assay [6] deals with Nuclear receptor subfamily 1 group I member 2 (Homo sapiens) (UniProt O75469). As to the kind of experiment: Human pregnane X receptor (PXR) small molecule agonists, qHTS assay (AID 1346982). Further: nearly all actives have a fitted effect of over 35% in size. Further: potency means the concentration at half of the fitted maximal effect. In outline:
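Agonist mode qHTS: PXR-Luc HepG2 cells plated 5 hr before DMSO-dissolved compounds were pinned in, cultured 24 hr at 37 C, 5% CO2; ONE-Glo luminescence readout.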

For assay [7], the target named is Nuclear receptor subfamily 1 group I member 2 (Rattus norvegicus) (UniProt Q9R1A7). As to the kind of experiment: Rat pregnane X receptor (rPXR) activation by small molecules, qHTS assay (AID 1346983). Further: nearly all actives have a fitted effect of over 20% in size. Further: potency means the concentration at half of the fitted maximal effect. As to conditions: rPXR luciferase reporter cells, One-Glo luminescence, 24 h; max activation: active compounds read high. In outline: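 Cell-based rPXR activation assay: rPXR cells, 2,000 per well, rested 5hr at 37 C, then exposed to compounds in DMSO for 24 hr at 37 C. Luciferase activity read by One-Glo luminescence after 30 min at room temperature.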
Sequence of Nuclear receptor subfamily 1 group I member 2 (Rattus norvegicus) (Q9R1A7 whole entry, looked up): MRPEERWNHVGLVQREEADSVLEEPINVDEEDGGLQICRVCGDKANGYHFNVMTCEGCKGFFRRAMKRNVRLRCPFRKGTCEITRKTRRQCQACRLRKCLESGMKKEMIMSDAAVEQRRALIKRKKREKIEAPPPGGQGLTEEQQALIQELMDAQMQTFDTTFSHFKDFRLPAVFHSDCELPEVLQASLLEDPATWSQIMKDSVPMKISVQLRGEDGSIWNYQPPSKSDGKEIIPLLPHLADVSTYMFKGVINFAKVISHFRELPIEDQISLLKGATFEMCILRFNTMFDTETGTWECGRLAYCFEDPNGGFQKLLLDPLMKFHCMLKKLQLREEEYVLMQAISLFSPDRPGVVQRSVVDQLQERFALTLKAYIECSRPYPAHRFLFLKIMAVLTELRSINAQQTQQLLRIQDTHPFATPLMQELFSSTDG

For assay [8], the target named is Nuclear receptor subfamily 1 group I member 2 (Homo sapiens) (UniProt O75469). In words: CYP3A4 induction through human pregnane X receptor (PXR) by small molecules, qHTS assay (AID 1346984). Further: nearly all actives have a fitted effect of over 40% in size. The gist of the method: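 Steps: seed DPX-2 cells, 5 hr at 37C; pin-transfer compounds; 24 hr at 37C; add Luciferin-IPA (3uM final), 3 hr at 37C; add One-Glo, 30 min RT; read luminescence.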
Sequence of Nuclear receptor subfamily 1 group I member 2 (Homo sapiens) (O75469 whole entry, looked up): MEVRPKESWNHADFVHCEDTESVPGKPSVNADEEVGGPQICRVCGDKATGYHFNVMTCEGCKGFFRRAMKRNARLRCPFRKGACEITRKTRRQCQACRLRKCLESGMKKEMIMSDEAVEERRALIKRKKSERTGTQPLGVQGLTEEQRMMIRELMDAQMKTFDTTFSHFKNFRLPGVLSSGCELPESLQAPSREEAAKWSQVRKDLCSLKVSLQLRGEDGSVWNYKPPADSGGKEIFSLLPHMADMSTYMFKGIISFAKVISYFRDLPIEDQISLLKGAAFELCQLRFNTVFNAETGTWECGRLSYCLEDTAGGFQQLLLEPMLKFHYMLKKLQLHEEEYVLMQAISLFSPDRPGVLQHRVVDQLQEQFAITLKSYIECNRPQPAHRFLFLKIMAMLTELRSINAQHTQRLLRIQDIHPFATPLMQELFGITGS

For assay [9] the target is unchanged. As to the kind of experiment: Human pregnane X receptor (PXR) activation by small molecules, qHTS assay (AID 1346985). Further: nearly all actives have a fitted effect of over 40% in size. The gist of the method:
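DPX-2 cells (HepG2 co-transfected with a PXR response element and a CYP3A4-promoter luciferase construct) were seeded at 2,000 per well, rested 5 hr at 37C, then exposed to DMSO-dissolved compounds for 24 hr. Activation was read as luciferase luminescence.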

The target in assay [10] is Cytochrome P450 2D6 (Homo sapiens) (UniProt P10635). As to the kind of experiment: Cytochrome P450 Family 2 Subfamily D Member 6 (CYP2D6) small molecule antagonists: luciferase reporter qHTS assay (AID 1671196). Further: nearly all actives have a fitted effect of over 50% in size. Further: potency means the concentration at half of the fitted maximal effect. On activity change, negative = inhibition: series mostly up to about 120 µM. The gist of the method:
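P450-Glo format: CYP2D6 converts a proluciferin substrate to luciferin in an NADPH-driven reaction lasting 1 h at room temperature. Light output, proportional to CYP2D6 activity, reflects interference by test chemicals.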
(In a reporter assay the amount or activity of a reporter protein is the signal.)

The target of assay [11] is Cytochrome P450 2C19 (Homo sapiens) (UniProt P33261). In words: Cytochrome P450 Family 2 Subfamily C Member 19 (CYP2C19) small molecule antagonists: luciferase reporter qHTS assay (AID 1671197). Further: nearly all actives have a fitted effect of over 65% in size. Further: potency means the concentration at half of the fitted maximal effect. On activity change, negative = inhibition: series mostly up to about 120 µM. In outline:
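Inhibition of CYP2C19 was scored from loss of luminescence in a P450-Glo proluciferin substrate assay, NADPH-started and run 1 h at 37C, with ketoconazole as positive control.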

For assay [12], the target named is Cytochrome P450 2C9 (Homo sapiens) (UniProt P11712). As to the kind of experiment: Cytochrome P450 Family 2 Subfamily C Member 9 (CYP2C9) small molecule antagonists: luciferase reporter qHTS assay (AID 1671198). Further: nearly all actives have a fitted effect of over 50% in size. Further: potency means the concentration at half of the fitted maximal effect. On activity change, negative = inhibition: series mostly up to about 120 µM. In outline:
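P450-Glo proluciferin substrate with CYP2C9 enzyme; 10 min RT preincubation, then NADPH regeneration 1 h at 37C; luciferin detection reagent 20 min RT, luminescence in relative luminescence units.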

Assay [13] concerns the target Cytochrome P450 1A2 (Homo sapiens) (UniProt P05177). In words: Cytochrome P450 Family 1 Subfamily A Member 2 (CYP1A2) small molecule antagonists: luciferase reporter qHTS assay (AID 1671199). Further: nearly all actives have a fitted effect of over 50% in size. Further: potency means the concentration at half of the fitted maximal effect. On activity change, negative = inhibition: series mostly up to about 120 µM. In outline:
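Inhibition of CYP1A2 conversion of proluciferin to luciferin, detected by luminescence. Reaction run 1 h at room temperature with NADPH regeneration after brief compound preincubation.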

In assay [14] the target is Voltage-gated inwardly rectifying potassium channel KCNH2 (Homo sapiens) (UniProt Q12809). As to the kind of experiment: Human Ether-a-go-go-Related Gene (hERG) channel small molecule antagonists: fluorescence cell-based qHTS assay (AID 1671200). Further: nearly all actives have a fitted effect of over 50% in size. Further: potency means the concentration at half of the fitted maximal effect.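 On activity change, negative = inhibition: hERG-expressing U2OS cells given a thallium stimulus after FluxOR II dye loading; series mostly up to about 77 µM.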 In outline: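 Measured: Tl+ flux via fluorescence (480/540 nm) in hERG-expressing U2OS cells after 1 h dye loading at room temperature.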
Sequence of Voltage-gated inwardly rectifying potassium channel KCNH2 (Homo sapiens) (Q12809 whole entry, looked up): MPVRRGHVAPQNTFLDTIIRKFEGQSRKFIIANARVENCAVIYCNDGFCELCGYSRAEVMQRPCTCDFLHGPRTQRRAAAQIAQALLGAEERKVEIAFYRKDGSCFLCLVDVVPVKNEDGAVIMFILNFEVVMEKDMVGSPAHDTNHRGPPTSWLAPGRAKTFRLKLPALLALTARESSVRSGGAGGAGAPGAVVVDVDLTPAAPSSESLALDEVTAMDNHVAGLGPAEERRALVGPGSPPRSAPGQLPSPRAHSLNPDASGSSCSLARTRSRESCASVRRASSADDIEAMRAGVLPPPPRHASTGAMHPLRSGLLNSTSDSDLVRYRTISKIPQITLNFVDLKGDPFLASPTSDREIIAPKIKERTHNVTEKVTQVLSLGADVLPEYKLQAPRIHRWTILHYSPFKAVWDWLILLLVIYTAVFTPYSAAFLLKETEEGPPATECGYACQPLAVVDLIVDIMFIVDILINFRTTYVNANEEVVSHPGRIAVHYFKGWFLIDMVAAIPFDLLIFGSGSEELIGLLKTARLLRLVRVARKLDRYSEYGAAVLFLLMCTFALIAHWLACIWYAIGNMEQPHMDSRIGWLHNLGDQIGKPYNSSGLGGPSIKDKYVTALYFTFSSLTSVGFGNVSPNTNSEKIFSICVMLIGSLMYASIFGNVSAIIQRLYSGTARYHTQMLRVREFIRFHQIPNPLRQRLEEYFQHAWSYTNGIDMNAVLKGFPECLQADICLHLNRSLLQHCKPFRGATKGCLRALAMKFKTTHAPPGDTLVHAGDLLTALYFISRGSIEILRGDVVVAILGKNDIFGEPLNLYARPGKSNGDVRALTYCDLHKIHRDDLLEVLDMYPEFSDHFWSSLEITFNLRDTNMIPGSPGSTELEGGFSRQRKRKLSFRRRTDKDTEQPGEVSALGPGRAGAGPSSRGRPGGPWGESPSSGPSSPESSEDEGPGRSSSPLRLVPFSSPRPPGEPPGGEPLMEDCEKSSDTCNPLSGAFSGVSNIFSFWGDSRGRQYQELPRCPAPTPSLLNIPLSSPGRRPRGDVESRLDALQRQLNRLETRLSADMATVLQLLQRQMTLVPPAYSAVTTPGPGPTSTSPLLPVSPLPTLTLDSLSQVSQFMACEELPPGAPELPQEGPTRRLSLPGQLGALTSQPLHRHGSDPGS

Assay [15] addresses Cytochrome P450 3A4 (Homo sapiens) (UniProt P08684). In words: Cytochrome P450 Family 3 Subfamily A Member 4 (CYP3A4) small molecule antagonists: luciferase reporter qHTS assay (AID 1671201). Further: nearly all actives have a fitted effect of over 50% in size. Further: potency means the concentration at half of the fitted maximal effect. On activity change, negative = inhibition: series mostly up to about 120 µM. In outline: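 Setup: enzyme-substrate mix, compound pin transfer, 10 min RT. Reaction: NADPH regeneration solution, 1 h RT. Readout: detection reagent stops turnover, luminescence measured after 20 min, expressed in relative luminescence units.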

Values without a mark were called inactive. Inconclusive results are not listed. Activity calls are given as the source filed them. The call rests on the fitted dose curve; in most records, active means well fitted curve in the direction sought with a large enough effect in the repeat runs; inconclusive means weak or mixed curves; inactive means no such curve, though single readings can be large; an effect the other way counts as inactive or inconclusive.
On the % scale 0 is the no-effect control and ±100 the full control effect.

Sequence of Cytochrome P450 1A2 (Homo sapiens) (P05177 whole entry, looked up): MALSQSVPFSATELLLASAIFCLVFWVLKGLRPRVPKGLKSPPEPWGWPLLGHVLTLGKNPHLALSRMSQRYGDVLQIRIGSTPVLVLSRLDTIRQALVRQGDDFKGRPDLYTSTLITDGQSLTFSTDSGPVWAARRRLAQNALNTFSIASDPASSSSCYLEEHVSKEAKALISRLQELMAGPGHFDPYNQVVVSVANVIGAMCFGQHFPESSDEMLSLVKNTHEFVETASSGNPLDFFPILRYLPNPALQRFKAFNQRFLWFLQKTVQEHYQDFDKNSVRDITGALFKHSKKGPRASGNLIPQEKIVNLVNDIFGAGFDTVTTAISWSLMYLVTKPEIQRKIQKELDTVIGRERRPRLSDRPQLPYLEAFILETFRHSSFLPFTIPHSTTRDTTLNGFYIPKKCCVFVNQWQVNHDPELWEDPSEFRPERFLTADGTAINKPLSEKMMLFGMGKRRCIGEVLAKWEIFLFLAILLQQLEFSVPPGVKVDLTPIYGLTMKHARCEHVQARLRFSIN
Sequence of Cytochrome P450 2D6 (Homo sapiens) (P10635 whole entry, looked up): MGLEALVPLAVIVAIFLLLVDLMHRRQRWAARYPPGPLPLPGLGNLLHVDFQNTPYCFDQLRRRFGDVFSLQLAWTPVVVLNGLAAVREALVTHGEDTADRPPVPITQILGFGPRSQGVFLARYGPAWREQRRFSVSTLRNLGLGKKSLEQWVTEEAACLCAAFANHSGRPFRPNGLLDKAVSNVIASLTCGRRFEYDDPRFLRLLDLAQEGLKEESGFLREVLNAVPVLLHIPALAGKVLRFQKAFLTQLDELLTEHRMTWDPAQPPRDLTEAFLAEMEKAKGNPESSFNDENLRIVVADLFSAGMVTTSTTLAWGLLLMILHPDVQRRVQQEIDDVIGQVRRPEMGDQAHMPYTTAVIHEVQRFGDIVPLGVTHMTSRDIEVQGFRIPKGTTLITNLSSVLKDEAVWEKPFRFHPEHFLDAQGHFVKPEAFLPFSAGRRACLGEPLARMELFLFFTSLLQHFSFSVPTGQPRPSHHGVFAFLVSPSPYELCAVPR
Sequence of Cytochrome P450 2C19 (Homo sapiens) (P33261 whole entry, looked up): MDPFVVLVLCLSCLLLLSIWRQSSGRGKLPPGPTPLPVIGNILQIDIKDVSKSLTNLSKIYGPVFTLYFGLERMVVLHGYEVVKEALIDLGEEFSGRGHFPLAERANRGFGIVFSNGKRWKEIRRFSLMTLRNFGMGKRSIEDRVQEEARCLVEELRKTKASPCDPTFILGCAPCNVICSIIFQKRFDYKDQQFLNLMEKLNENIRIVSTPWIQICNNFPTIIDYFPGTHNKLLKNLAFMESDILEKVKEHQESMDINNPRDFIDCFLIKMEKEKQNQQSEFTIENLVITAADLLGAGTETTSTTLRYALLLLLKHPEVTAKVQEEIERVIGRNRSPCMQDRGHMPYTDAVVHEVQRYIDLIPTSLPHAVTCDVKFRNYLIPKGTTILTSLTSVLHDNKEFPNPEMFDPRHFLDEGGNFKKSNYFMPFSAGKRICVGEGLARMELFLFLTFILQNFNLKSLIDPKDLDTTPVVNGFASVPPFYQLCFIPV
Sequence of Cytochrome P450 3A4 (Homo sapiens) (P08684 whole entry, looked up): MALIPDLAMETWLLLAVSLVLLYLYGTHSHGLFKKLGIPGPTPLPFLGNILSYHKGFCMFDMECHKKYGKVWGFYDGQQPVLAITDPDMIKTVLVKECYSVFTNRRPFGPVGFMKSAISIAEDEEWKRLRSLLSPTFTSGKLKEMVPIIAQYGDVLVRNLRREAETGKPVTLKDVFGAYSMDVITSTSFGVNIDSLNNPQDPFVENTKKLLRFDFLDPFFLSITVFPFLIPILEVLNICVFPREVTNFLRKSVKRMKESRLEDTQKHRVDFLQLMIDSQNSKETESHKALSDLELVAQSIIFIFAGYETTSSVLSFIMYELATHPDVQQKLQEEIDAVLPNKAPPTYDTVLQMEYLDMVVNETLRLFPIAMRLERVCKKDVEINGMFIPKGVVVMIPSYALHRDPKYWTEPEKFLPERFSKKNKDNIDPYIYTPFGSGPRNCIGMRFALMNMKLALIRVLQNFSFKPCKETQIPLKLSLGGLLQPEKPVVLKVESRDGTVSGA
Sequence of Cytochrome P450 2C9 (Homo sapiens) (P11712 whole entry, looked up): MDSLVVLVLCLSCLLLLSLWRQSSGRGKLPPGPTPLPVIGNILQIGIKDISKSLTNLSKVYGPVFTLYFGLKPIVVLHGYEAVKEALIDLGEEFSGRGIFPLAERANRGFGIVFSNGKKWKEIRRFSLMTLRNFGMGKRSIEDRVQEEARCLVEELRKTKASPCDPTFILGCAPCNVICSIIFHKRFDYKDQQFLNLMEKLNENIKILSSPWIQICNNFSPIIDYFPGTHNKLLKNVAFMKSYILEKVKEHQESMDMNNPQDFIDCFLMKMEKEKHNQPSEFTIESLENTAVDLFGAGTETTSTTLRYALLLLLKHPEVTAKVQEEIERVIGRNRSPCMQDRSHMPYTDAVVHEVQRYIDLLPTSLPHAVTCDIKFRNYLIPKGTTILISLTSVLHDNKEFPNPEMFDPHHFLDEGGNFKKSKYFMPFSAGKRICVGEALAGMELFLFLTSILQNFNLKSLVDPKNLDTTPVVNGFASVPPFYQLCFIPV

On to `CC(=O)NO`, for which the Potency result in assay [1], in [2], in [3], in [4], in assay [5] and in [6] was “inactive” throughout. Moreover, the Potency entry in assay [8], in assay [9], in assay [10], in assay [11], in assay [12] and in assay [13] was “inactive” in each case. The Potency result in [14] and in assay [15] was “inactive” throughout. Also, the max activation in [7] is -0.0404%.
`NCc1ccccc1Sc1ccccc1CO`: the Potency result in assay [1], in assay [2], in assay [3], in assay [4], in assay [5] and in assay [6] was “inactive” in each case. Also, the Potency entry in assay [8], in [9] and in assay [14] was “inactive” in each case. Also, the max activation in [7] was -1.62%. Also, the figures for the Potency in [10], in assay [11] and in assay [12] were 7.76 µM (active), 21.9 µM (active) and 9.77 µM (active), respectively.
With `CCNc1cc(O)ccc1C`, the Potency result in assay [1], in [2], in assay [4], in [5] and in assay [14] was “inactive” throughout. Besides, the Potency was 60.4 µM (active) in assay [3]; 48 µM (active) in [6]; 39.5 µM (active) in assay [10]; 35.2 µM (active) in [11]; 9.92 µM (active) in assay [12]; 12.5 µM (active) in [13]. Besides, in [15], the Potency is 9.92 µM (active).
With `O[C@@H](COc1cccc2ncccc12)CN1CCN(C2c3ccccc3[C@@H]3[C@H](c4ccccc42)C3(F)F)CC1` (some centres undefined), the Potency was 23.7 µM (active) in assay [1]; 16.8 µM (active) in [3]; 21.1 µM (active) in [5]; 1.19 µM (active) in assay [6]; 11 µM (active) in assay [10]; 21.9 µM (active) in [11]. For the same compound, the Potency in [12] is 11 µM (active); in [13] it was 15.5 µM (active); in assay [14], 10.7 µM (active). Moreover, the Potency result in assay [2] and in assay [4] was “inactive” each time.
Regarding `CCCCCCCCCCCc1ccccc1`, the Potency result in assay [1], in assay [2], in [3], in assay [4], in [5] and in assay [6] was “inactive” in each case. Besides, the Potency result in [10], in assay [11], in assay [12], in assay [13] and in [15] was “inactive” each time.
As to `CCOC(=O)C(O)c1ccccc1` (centres undefined), the Potency entry in [1], in assay [2], in assay [3], in assay [4], in assay [5] and in [6] was “inactive” in each case. The Potency entry in assay [10], in [11], in assay [12], in assay [13], in [14] and in [15] was “inactive” in each case.
As for `COc1ccc(-c2nc3ccc(C4=NNC(=O)CC4C)cc3[nH]2)cc1` (centres undefined), the Potency entry in [1], in [2], in [4], in assay [5], in assay [8] and in [14] was “inactive” throughout. For the same compound, the Potency entry in assay [15] is “inactive”. The Potency is 23.7 µM (active) in assay [3], 13.3 µM (active) in assay [6], 22.4 µM (active) in assay [7] and 3.63 µM (active) in assay [13].
`CC(CSC(=O)c1ccccc1)C(=O)N1C[C@@H](Sc2ccccc2)C[C@H]1C(=O)O` (some centres undefined): the values for the activity change, negative = cytotoxicity in assay [1], in assay [3] and in [5] were 14.3% [at 19 µM], -1.81% [at 19 µM] and -2.03% [at 19 µM], respectively. The caspase activation in assay [2] was 0.287% [at 19 µM]. Moreover, in [4], the caspase-3/7 activation was 0.0462% [at 19 µM]. In addition, the activation in assay [6] is 21.6% [at 19 µM]. For the same compound, the max activation in assay [7] is -2.82%. The Potency result in [8], in [9], in [11] and in assay [13] was “inactive” each time. For the same compound, the activity change, negative = inhibition in [10] was 2.02% [at 23.6 µM]; in assay [12], -9.74% [at 23.6 µM]; in assay [14], 3.26% [at 15.8 µM]; in [15], 15.7% [at 23.6 µM].
`COc1ccc(C(=O)N2CCN(CC(=O)N3CCOCC3)CC2)cc1`: the Potency result in assay [1], in [2], in assay [3], in assay [4], in [5] and in [6] was “inactive” throughout. For the same compound, the Potency entry in assay [8], in [9], in assay [10], in assay [11], in [12] and in assay [13] was “inactive” each time. Also, the Potency entry in assay [15] is “inactive”. Besides, the max activation in assay [7] is -1.44%.
